# For part of these data: Entries with a potency or affinity are not part of this list.
# Columns and labels:
# Staphylococcus aureus = test: Antibacterial activity against Staphylococcus aureus MRSA ATCC 43300 (CO-ADD:GP_020); MIC in CAMBH media using NBS plates, by Resazurin F(560/590); format: functional; conditions: Concentration 20 uM, ASSAY_TEST Inhibition of Bacterial Growth, detection method Resazurin, Fluorescence (ex560/em590), MEDIA CAMHB, plate type 384well, CORNING #3640, time 18 hr
# Acinetobacter baumannii = test: Antibacterial activity against Acinetobacter baumannii ATCC 19606 (CO-ADD:GN_034); MIC in CAMBH media using NBS plates, by Resazurin F(560/590); format: functional; conditions: Concentration 20 uM, ASSAY_TEST Inhibition of Bacterial Growth, detection method Resazurin, Fluorescence (ex560/em590), MEDIA CAMHB, plate type 384well, CORNING #3640, time 18 hr
# Escherichia coli = test: Antibacterial activity against Escherichia coli ATCC 25922 (CO-ADD:GN_001); MIC in CAMBH media using NBS plates, by Resazurin F(560/590); format: functional; conditions: Concentration 20 uM, ASSAY_TEST Inhibition of Bacterial Growth, detection method Resazurin, Fluorescence (ex560/em590), MEDIA CAMHB, plate type 384well, CORNING #3640, time 18 hr
# Klebsiella pneumoniae = conditions: Concentration 20 uM; ASSAY_TEST Inhibition of Bacterial Growth; detection method Absorption (OD600); MEDIA CAMHB; plate type 384well; NBS; CORNING #3640; time 18 hr
# Candida albicans = conditions: 20 µM
# Cryptococcus neoformans = conditions: Concentration 20 uM; ASSAY_TEST Inhibition of Fungal Growth; detection method Resazurin; Absorption (OD600-OD570); plate type 384well; NBS; CORNING #3640
Structure (SMILES),Inhibition (Staphylococcus aureus),Inhibition (Acinetobacter baumannii),Inhibition (Escherichia coli),Inhibition (Klebsiella pneumoniae),Inhibition (Candida albicans),Inhibition (Cryptococcus neoformans)
COc1c2occc2cc2ccc(=O)oc12 [METHOXSALEN],3.08%,-6.09%,2.12%,4.76%,-3.39%,-9.6%
CC(C)CC1NC(=O)C(C(C)C)NC(=O)CC(C)COC(=O)C(CC(C)C)N(C)C(=O)C(C(C)C)NC(=O)C(C(C)C)OC1=O (stereo not given),-2.11%,3.02%,6.85%,6.52%,-1.26%,-9.65%
COc1cc2c(c(OC)c1OC)-c1ccc(OC)c(=O)cc1[C@@H](NC(C)=O)CC2 [COLCHICINE],-2.4%,-6.56%,3.55%,3.13%,-0.28%,-9.86%
CC1(C)CC23C4COC(=O)C2CCC1C3CC4=O (stereo not given),5.56%,-5.6%,-0.76%,-5.19%,0.59%,-8.62%
COc1c2c(cc3c1[C@@H]1Oc4c(ccc(O)c4CC=C(C)C)[C@@H]1CO3)OC(C)(C)C=C2,-1.33%,-12.04%,1.21%,-0.46%,5.57%,-11.6%
C/C=C/c1cc2c(c(=O)o1)C(=O)[C@@H](O)[C@H](C)O2,-0.66%,-9.6%,14.21%,-6.98%,1.1%,-12.06%
COc1cc(C)c2c(c1C=O)Oc1c(c(C)c(O)c3c1C(O)OC3=O)OC2=O (stereo not given) [STICTIC ACID],1.81%,-4.46%,10.36%,-0.81%,-4.28%,-12.08%
COc1c(O)cc2oc3cc(O)c(CC=C(C)C)c(O)c3c(=O)c2c1CC=C(C)C [MANGOSTIN],-10.76%,-19.44%,-3.06%,-4.57%,-6.96%,-8.44%
COc1c2occc2c(OC)c2c(=O)cc(C)oc12 [KHELLIN],20.27%,-0.82%,5.11%,15.74%,-0.57%,-6.58%
C[C@@H]1C(=O)C[C@H]2C(C)(C)CCC[C@]2(C)[C@@]1(O)CCc1ccoc1,-11.22%,-8.38%,1.88%,-12.83%,5.12%,-4.02%
CC1(C)C(=O)N2c3ccccc3C3(CC(N4C(=O)c5ccccc5C4=O)C(=O)O3)C2N1C(=O)OCc1ccccc1 (stereo not given),-7.98%,-16.59%,1.59%,-2.04%,1.22%,-12.3%
CC(=O)Oc1ccc2ccc(=O)oc2c1OC(C)=O,18.68%,-10.5%,2.34%,9%,-1.13%,-4.56%
C=C1C(=O)OC2CC3(C)CCCC(C)C3=CC12 (stereo not given),9.16%,-5.59%,-1.07%,10.15%,0.7%,-3.97%
COc1cc(/C=C/C(=O)CC(=O)/C=C/c2ccc(O)c(OC)c2)ccc1O [CURCUMIN],13.57%,-16.03%,0.88%,14.8%,-4.9%,-10.45%
COC(=O)C1C2CC3c4[nH]c5cc(OC)ccc5c4CCN3CC2CC(OC(=O)CCc2cc(OC)c(OC)c(OC)c2)C1OC (stereo not given),8.41%,-10.91%,1.29%,-7.51%,-0.42%,-8.83%
COc1ccc2c(c1)O[C@H]1c3ccc(O)cc3OC[C@@H]21,7.33%,-10.59%,8.35%,-2.42%,12.9%,-18.12%
CC(C)c1ccc2c(c1)CC[C@H]1[C@](C)(C(=O)O)CCC[C@]21C [DEHYDROABIETIC ACID],11.51%,-10.79%,7.61%,-3.77%,14%,-14.06%
CC(=O)C1CCCC(=O)/C=C/C(=O)O1 (stereo not given),-2.82%,-9.57%,-0.06%,-0.08%,6.81%,-5.33%
C=C1C(=O)OC2CC(C)C3(O)CCC(=O)C3(C)CC12 (stereo not given),18.37%,-10.29%,9.08%,2.56%,2.8%,-16.95%
CC1CC(O)C2C3(C)CCCC2(COC3=O)C12CCC1(CCOC1=O)O2 (stereo not given),0.12%,-5.16%,2.41%,8.95%,-0.89%,-8.53%
COc1cc2c3c(c4ccc(OC)c(OC)c4c2cc1OC)CN1CCC[C@@H]1C3 [TYLOCREBRINE],23.41%,-4.59%,1.54%,13.12%,-1.43%,-6.05%
O=c1oc2cc(O)ccc2c2oc3cc(O)ccc3c12 [COUMESTROL],0.36%,-8.94%,2.17%,-3.39%,2.68%,17.46%
COC(=O)[C@@H]1[C@H]2C[C@@H]3c4[nH]c5ccccc5c4CCN3C[C@@H]2CC[C@@H]1O,20.93%,-4.53%,11.73%,-5.72%,-3.73%,-8.25%
CCCCCC[C@H]([C@H](C)O)n1cnc2c(N)ncnc21.Cl,18.32%,-17.98%,7.31%,-3.55%,-0.37%,-9.44%
CCC1OC(=O)C(C)C(OC2CC(C)(O)C(O)C(C)O2)C(C)C(O)C(C)(O)CC(C)C(=O)C(C)C(O)C1C (stereo not given),-9.59%,-2.14%,7.74%,3.36%,1.65%,-12.63%
